Source: ChEMBL document CHEMBL1961873, “Compounds: GSK PKIS; Assays: Nanosyn kinase panel” (2012)

Tests used:
[1] = molecular target: Serine/threonine-protein kinase MRCK alpha (Homo sapiens) (UniProt Q5VT25); conditions: at 0.1 µM
[2] = molecular target: Serine/threonine-protein kinase MRCK alpha (Homo sapiens) (UniProt Q5VT25); conditions: at 1 µM
[3] = molecular target: Serine/threonine-protein kinase MRCK beta (Homo sapiens) (UniProt Q9Y5S2); conditions: at 0.1 µM
[4] = molecular target: Serine/threonine-protein kinase MRCK beta (Homo sapiens) (UniProt Q9Y5S2); conditions: at 1 µM
[5] = molecular target: Ribosomal protein S6 kinase alpha-5 (Homo sapiens) (UniProt O75582); conditions: at 0.1 µM
Sequence of Ribosomal protein S6 kinase alpha-5 (Homo sapiens) (O75582 whole entry, looked up): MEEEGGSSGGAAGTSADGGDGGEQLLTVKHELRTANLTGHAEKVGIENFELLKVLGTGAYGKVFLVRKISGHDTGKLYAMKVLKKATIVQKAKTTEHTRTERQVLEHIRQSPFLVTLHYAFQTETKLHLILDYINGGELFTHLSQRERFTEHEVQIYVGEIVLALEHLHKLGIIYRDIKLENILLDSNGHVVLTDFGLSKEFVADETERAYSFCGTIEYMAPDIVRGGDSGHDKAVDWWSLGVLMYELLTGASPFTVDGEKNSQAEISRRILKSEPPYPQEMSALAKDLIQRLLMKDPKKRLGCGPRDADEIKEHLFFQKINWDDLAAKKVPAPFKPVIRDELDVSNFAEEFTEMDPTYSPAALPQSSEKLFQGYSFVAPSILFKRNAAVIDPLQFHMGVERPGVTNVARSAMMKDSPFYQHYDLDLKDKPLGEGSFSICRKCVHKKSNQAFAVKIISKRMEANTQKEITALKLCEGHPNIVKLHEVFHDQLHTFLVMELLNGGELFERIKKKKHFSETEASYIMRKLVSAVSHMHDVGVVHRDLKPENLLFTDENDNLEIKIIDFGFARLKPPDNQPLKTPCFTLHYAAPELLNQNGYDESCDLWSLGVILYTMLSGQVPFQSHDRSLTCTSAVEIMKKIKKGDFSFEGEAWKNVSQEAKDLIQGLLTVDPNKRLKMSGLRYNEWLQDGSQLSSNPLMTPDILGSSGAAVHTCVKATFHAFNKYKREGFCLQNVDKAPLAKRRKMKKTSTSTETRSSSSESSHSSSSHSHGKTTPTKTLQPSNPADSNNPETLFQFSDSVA

[6] = molecular target: Ribosomal protein S6 kinase alpha-5 (Homo sapiens) (UniProt O75582); conditions: at 1 µM
[7] = molecular target: Ribosomal protein S6 kinase alpha-4 (Homo sapiens) (UniProt O75676); conditions: at 0.1 µM
Sequence of Ribosomal protein S6 kinase alpha-4 (Homo sapiens) (O75676 whole entry, looked up): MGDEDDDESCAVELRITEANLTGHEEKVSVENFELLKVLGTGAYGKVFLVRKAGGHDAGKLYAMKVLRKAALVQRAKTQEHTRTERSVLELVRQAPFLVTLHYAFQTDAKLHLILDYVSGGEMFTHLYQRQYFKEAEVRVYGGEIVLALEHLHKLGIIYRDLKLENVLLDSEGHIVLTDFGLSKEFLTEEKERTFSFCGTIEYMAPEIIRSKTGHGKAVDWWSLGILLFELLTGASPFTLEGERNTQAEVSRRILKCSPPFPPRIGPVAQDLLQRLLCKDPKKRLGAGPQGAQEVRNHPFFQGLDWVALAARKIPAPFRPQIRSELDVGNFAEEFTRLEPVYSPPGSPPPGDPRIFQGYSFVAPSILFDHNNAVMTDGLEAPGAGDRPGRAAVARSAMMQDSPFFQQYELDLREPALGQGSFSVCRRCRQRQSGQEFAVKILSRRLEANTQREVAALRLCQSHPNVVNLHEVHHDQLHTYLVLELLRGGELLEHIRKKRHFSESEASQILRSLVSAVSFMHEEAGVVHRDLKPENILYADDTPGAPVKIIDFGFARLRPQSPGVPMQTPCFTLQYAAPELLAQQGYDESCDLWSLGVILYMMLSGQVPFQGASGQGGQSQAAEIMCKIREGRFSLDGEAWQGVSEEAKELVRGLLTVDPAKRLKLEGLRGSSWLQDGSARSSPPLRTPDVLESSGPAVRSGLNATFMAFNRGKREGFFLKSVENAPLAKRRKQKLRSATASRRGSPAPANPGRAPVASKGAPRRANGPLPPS

[8] = molecular target: Ribosomal protein S6 kinase alpha-4 (Homo sapiens) (UniProt O75676); conditions: at 1 µM
[9] = molecular target: Ribosomal protein S6 kinase beta-1 (Homo sapiens) (UniProt P23443); conditions: at 0.1 µM
Sequence of Ribosomal protein S6 kinase beta-1 (Homo sapiens) (P23443 whole entry, looked up): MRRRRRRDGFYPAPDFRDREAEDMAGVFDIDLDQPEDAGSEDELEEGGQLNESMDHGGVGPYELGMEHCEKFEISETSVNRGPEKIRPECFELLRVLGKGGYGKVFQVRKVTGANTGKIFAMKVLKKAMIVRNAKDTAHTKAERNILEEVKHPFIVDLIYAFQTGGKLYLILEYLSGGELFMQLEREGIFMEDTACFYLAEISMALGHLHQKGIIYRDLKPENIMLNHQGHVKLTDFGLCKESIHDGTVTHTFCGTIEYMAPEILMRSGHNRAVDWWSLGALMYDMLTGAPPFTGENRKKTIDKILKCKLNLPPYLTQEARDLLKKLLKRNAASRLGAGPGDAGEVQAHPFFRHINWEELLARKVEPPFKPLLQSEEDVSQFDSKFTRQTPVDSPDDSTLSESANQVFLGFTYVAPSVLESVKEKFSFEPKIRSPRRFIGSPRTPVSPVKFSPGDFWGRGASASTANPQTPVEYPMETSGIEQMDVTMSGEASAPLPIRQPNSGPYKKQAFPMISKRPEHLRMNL

[10] = molecular target: Ribosomal protein S6 kinase beta-1 (Homo sapiens) (UniProt P23443); conditions: at 1 µM
[11] = molecular target: T1, 3-phosphoinositide-dependent protein kinase 1 (Homo sapiens) (UniProt O15530); conditions: at 0.1 µM;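 also: values are mean inhibition of PDK1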
T1 sequence (whole entry): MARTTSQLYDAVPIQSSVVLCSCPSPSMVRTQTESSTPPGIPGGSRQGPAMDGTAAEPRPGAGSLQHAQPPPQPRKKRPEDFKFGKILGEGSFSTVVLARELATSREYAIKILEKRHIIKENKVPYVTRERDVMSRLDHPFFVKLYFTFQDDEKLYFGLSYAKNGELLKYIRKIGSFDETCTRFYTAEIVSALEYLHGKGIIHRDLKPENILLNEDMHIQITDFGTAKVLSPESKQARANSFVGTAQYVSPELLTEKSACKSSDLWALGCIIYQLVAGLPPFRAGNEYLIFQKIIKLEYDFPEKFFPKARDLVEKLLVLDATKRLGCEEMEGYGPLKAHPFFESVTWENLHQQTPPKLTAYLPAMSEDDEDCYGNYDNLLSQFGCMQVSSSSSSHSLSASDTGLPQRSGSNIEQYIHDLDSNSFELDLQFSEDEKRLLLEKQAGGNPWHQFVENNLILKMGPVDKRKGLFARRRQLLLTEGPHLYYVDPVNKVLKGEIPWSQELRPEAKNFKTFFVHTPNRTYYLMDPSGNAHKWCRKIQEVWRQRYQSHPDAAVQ

[12] = molecular target: cAMP-dependent protein kinase catalytic subunit alpha (Homo sapiens) (UniProt P17612); conditions: at 0.1 µM
[13] = molecular target: cAMP-dependent protein kinase catalytic subunit alpha (Homo sapiens) (UniProt P17612); conditions: at 1 µM
[14] = molecular target: Protein kinase C alpha type (Homo sapiens) (UniProt P17252); conditions: at 0.1 µM
[15] = molecular target: Protein kinase C alpha type (Homo sapiens) (UniProt P17252); conditions: at 1 µM
[16] = molecular target: Protein kinase C beta type (Homo sapiens) (UniProt P05771); conditions: at 0.1 µM
Sequence of Protein kinase C beta type (Homo sapiens) (P05771 2-671 limits assumed): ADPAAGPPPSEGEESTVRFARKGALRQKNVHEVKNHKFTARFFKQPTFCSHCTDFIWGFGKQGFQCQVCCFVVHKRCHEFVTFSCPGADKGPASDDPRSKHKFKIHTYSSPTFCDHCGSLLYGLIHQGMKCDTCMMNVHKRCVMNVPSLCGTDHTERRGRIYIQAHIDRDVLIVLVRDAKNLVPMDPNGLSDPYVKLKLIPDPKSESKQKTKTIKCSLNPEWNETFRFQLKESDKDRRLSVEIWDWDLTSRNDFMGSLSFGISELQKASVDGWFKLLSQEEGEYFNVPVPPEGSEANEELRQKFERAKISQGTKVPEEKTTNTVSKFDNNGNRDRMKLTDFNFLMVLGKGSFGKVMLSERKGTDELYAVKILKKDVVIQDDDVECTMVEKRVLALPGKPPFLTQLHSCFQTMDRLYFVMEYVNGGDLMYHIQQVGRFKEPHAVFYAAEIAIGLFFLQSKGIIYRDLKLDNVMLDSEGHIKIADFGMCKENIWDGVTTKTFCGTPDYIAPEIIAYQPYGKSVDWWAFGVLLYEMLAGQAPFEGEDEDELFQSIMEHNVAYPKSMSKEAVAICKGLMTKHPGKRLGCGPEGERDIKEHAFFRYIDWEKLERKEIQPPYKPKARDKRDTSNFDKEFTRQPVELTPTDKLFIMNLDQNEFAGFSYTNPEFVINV

[17] = molecular target: Protein kinase C beta type (Homo sapiens) (UniProt P05771); conditions: at 1 µM
[18] = molecular target: Protein kinase C eta type (Homo sapiens) (UniProt P24723); conditions: at 0.1 µM
Sequence of Protein kinase C eta type (Homo sapiens) (P24723 whole entry): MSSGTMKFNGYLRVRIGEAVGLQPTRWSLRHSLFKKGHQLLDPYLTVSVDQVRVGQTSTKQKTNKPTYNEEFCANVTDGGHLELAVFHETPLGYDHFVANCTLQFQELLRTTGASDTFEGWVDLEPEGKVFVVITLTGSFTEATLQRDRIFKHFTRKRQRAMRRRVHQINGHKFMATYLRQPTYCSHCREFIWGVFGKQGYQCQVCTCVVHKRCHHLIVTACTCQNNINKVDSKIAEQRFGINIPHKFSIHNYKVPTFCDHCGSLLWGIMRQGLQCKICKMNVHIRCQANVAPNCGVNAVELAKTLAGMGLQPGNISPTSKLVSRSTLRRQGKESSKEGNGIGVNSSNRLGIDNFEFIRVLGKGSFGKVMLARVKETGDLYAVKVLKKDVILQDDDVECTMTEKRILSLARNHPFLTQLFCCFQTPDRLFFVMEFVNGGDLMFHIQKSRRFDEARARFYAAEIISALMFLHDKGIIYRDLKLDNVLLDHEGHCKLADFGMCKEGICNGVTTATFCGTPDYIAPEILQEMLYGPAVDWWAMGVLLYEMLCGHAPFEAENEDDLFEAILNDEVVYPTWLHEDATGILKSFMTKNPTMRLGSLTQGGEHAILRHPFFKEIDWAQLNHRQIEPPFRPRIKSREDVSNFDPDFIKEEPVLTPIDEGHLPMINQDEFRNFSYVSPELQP

[19] = molecular target: Protein kinase C eta type (Homo sapiens) (UniProt P24723); conditions: at 1 µM
[20] = molecular target: Protein kinase C gamma type (Homo sapiens) (UniProt P05129); conditions: at 0.1 µM;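 also: values are mean percent inhibition of PKC gamma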

Compound | inhibition [1] | inhibition [2] | inhibition [3] | inhibition [4] | inhibition [5] | inhibition [6] | inhibition [7] | inhibition [8] | inhibition [9] | inhibition [10] | inhibition [11] | inhibition [12] | inhibition [13] | inhibition [14] | inhibition [15] | inhibition [16] | inhibition [17] | inhibition [18] | inhibition [19] | inhibition [20]
COc1ccc(-c2nn3ncccc3c2-c2ccnc(Nc3ccc(Cl)c(C(F)(F)F)c3)n2)cc1 | -0.16% | 3.43% | -1.37% | 0.06% | 1.49% | 1.69% | 0.22% | 2.02% | 0.17% | 2.22% | 0.17% | 1.59% | 1.26% | 0.22% | -0.2% | 0.17% | 3.13% | 2.79% | 2.3% | 1.74%
CN1CCC(C(=O)Nc2n[nH]c3nnc(-c4ccccc4)cc23)CC1 | 0.2% | 2.63% | -0.23% | 0.78% | -1.68% | -1.22% | 2.89% | 4.31% | 1.63% | 2.47% | 0.14% | 2.6% | 1.51% | 0.67% | 1.72% | 1.03% | 1.27% | 4.63% | 5.6% | 2.25%
COc1cc2c(cc1Nc1nc(N3CCc4ccccc43)c3cc[nH]c3n1)N(C(=O)CN(C)C)CC2 | 1% | -1.14% | 0.86% | 1.27% | 4.25% | 4.71% | 0.65% | 1.75% | 1.59% | 0.46% | 1.89% | 1.41% | 0.85% | 0.7% | 1.9% | 1.5% | 0.59% | 3.35% | -0.3% | 1.53%
CCn1c(-c2nonc2N)nc2cnc(Oc3cccc(NC(=O)c4ccc(OCCN5CCOCC5)cc4)c3)cc21 | 6.6% | 42.3% | 17.8% | 59% | 66.8% | 78.1% | 56.7% | 76.7% | 84.6% | 93% | 2.08% | 17.5% | 65.8% | 3.09% | 34.1% | 37.3% | 64.2% | 71.2% | 94.9% | 13.9%
NS(=O)(=O)c1cccc(-c2ccc3c(NC(=O)C4CC4)n[nH]c3c2)c1 | 0.11% | -0.38% | 0.03% | 2.23% | -0.03% | 1.96% | -0.84% | 0.37% | -1.3% | 0.07% | -1.98% | -0.94% | 0.85% | -0.24% | 0.92% | -0.11% | 2.66% | -2.13% | -2.3% | -1.53%
NC(=O)c1ccc(-c2nc(-c3ccccn3)c(-c3ccc4c(c3)OCO4)[nH]2)cc1 | 0.14% | 2.49% | 1.08% | 0.59% | 1.5% | 1.56% | 2.14% | 4.23% | 1.26% | 2.46% | 2.65% | 1% | 2.8% | 1.23% | 3.42% | -0.16% | 2.78% | -0.32% | -0.29% | -0.15%
CC(=O)Nc1cccc(C#Cc2cncnc2Nc2ccc(OCc3cccc(F)c3)c(Cl)c2)n1 | 2.04% | 4.47% | 0.72% | 3.16% | 8.63% | 10.1% | 2.79% | 4.81% | 0.05% | 0.93% | -0.76% | 2.4% | 4.87% | 1.1% | 0.59% | 5.03% | 8.84% | 0.65% | 3.65% | 2.74%
